PglD DTNB: C. jejuni PglD acetyltransferase inhibitors, primary screen, biochemical, DTNB colorimetric, single point. purified PglD enzyme, DTNB colorimetric CoA detection. UDP-N-acetylbacillosamine N-acetyltransferase PglD (Campylobacter jejuni). actives 0.098% (n = 360,000). inhibition, % at 12.5 µM; in the data active = inhibition above about 16%, passing the limit was not always enough
F508del corr: F508del CFTR correction, initial screen, CFBE line, single point; activity (quench increase), % at 7.58 µM; actives 0.36% (n = 350,000); CFBE cells, YFP halide quenching; stimulated with forskolin plus potentiator P3; % fluorescence drop versus neutral controls;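 active = mean added fluorescence quench of at least 8% versus neutral control, with both replicates also reaching 8%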;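 note: cells transiently co-express mutant CFTR-F508del with the halide-sensitive YFP; corrector assay measuring rescue of mutant channel to the surface after 24 h compound exposure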
ARNT TACC3 PPI: disruptors of ARNT/TACC3 protein interaction, primary screen, biochemical, AlphaScreen, single concentration. Transforming acidic coiled-coil-containing protein 3 (Homo sapiens), Q9Y6A5. AlphaScreen His-ARNT PAS-B/GST-TACC3 binding, luminescence; TACC3 fragment carries E629A point mutation. inhibition, % at 9.99 µM. actives 0.66% (n = 390,000). AID 623870, 2012;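 active = mean inhibition of replicates at least 50% and at least half of replicates each reaching 50%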;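 note: 0% = complete ARNT plus TACC3 wells and 100% = ARNT alone without TACC3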
C2C12 statin: suppressors of statin myotoxicity in C2C12 myotubes, primary screen, cell-based, single point, plate reader | C2C12 myotubes + simvastatin, ATP luminescence, 48 h; scaled: DMSO 0, geranylgeraniol control 100 | AID 602340, 2012 | rescue of ATP level, % at 7.49 µM | actives 0.78% (n = 330,000);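 active = mean ATP rescue above about 67%, or every replicate alone reaching that limit, limit read from the data, passing the limit was not always enough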;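 note: myotubes were challenged with 10 µM simvastatin during compound exposure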
ARNT Alpha ctr: AlphaScreen signal interference compounds, dose response, artefact control for ARNT-TACC3 interaction inhibitor project, biochemical, luminescence, cherry-pick | AC50, µM (doses to about 68 µM), inactives show at the highest dose activity change, negative = signal decrease | shares compounds with ARNT TACC3 PPI | actives 50% (n = 1,200) | AID 651705, 2012 | His-ARNT PASB-GST AlphaScreen artifact counter-screen;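 active = every separate test run was called active for a drop in luminescence, with AC50 within twice the top valid dose, actives reach about 71 µM in these data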
An asterisk follows results filed as active; . = not tested or not shown; [ ] = remark or other dose. Compounds with a hit are over-represented: about 1.4% of the library has one in this group of screens.

SMILES | PglD DTNB | F508del corr | ARNT TACC3 PPI | C2C12 statin | ARNT Alpha ctr
O=C(c1cccnc1)N1CC[C@@H]2[C@H](CO)Nc3ccc(-c4ccccc4)cc3[C@@H]21 | 1 | 4 | 4 | -4 | .
CN(C)C(=O)c1cccc(-c2ccc3c(c2)[C@@H]2[C@@H](CCN2C(=O)c2cccnc2)[C@@H](CO)N3)c1 | -2 | 0 | 65* | -4 | -10%[42 µM]
Cc1cc2c3c(c1)C(C)(c1ccccc1)CC(C)(C)N3C(=O)C21C(C#N)=C(N)OC2=C1C(=O)CC(C)(C)C2 (configuration not stated) | -1 | . | -31 | 35 | .
COC(=O)[C@@H]1[C@@H](CO)[C@@H]2Cn3c(ccc(C4=CCCCC4)c3=O)[C@@H]2N1Cc1cccnc1 | . | -1 | . | . | .
Cc1[nH]n(-c2ccccc2)c(=O)c1C(c1ccc(C(=O)O)cc1)c1c(C)[nH]n(-c2ccccc2)c1=O | . | 0 | 18* | . | -18%
CNC[C@H]1Oc2ccc(NS(C)(=O)=O)cc2CC(=O)N([C@H](C)CO)C[C@@H]1C | 2 | -2 | -1 | -10 | .
OC(CSc1ccccn1)CC(O)c1ccccc1 (configuration not stated) | -1 | 1 | -2 | . | .
O=C(NC[C@@H]1[C@H](c2ccccc2)[C@H](CO)N1Cc1ccccn1)C1CCCC1 | 2 | 3 | 53* | -8 | -25%[42 µM]
CCCN1C[C@@H](C)[C@@H](OC)CN(C)C(=O)c2cc(NC(=O)c3cccc(F)c3)ccc2OC[C@H]1C | -1 | 2 | -5 | -3 | .
c1ccc(-c2cnc(-c3ccccn3)nn2)cc1 | 8 | 0 | 65* | -33 | 32µM*
C[C@@H]1CN([C@H](C)CO)C(=O)Cc2cc(NC(=O)CCCCCC(=O)Nc3ccccc3N)ccc2O[C@H]1CN(C)Cc1ccc(Cl)c(Cl)c1 | . | -2 | . | . | .
CCC(=O)Nc1ccc2c(c1)C(=O)N(C)C[C@H](OC)[C@H](C)CN(C(=O)C1CCC1)[C@H](C)CO2 | -1 | -1 | -18 | 3 | .
CCN(CC)c1ccc(C(=C2C=CC(=[N+](CC)CC)C=C2)c2ccc(N(CC)CC)cc2)cc1 | 5 | -6 | 50* | -362 | 0.7µM*
O=C(O)C1=C(C2CCCCC2)C(=O)c2ccccc21 | . | -2 | -4 | . | .
O=C1CCc2ccccc2N1Cc1ccccc1 | -2 | 1 | -12 | 11 | .
COc1cccc(/C=N/NC(=O)CNC(=O)c2ccncc2)c1O | 5 | 3 | 56* | -5 | -12%
O=C1CCC(C(=O)OCc2ccccc2)N1 (configuration not stated) | 6 | -4 | -4 | 31 | .
CCN(C(=O)CSc1nccn1C)c1cccc2ccccc12 | -2 | 2 | 68* | 2 | 3%
COc1cccc(/C=N/NC(=O)CNC(=O)c2cccnc2)c1O | 0 | 2 | 59* | 0 | 2%
Cn1c(CCNC(=O)c2ccc(Cl)c(Cl)c2)nnc1SCc1ccc(Cl)c(Cl)c1 | -4 | . | 60* | -24 | -2%
Cc1ccc2nc(-c3ccccn3)c(NC3CCCC3)n2c1 | -5 | 0 | 61* | 4 | 32µM*
C[C@H]1CN([C@@H](C)CO)C(=O)c2cc(NC(=O)c3ccncc3)ccc2O[C@H]1CN(C)Cc1ccc2c(c1)OCO2 | . | 0 | . | 4 | .
Cc1cc(=O)n(-c2ccc(O)cc2)[nH]1 | 3 | . | 15* | 4 | -10%
CCCC(=O)Nc1ccc2c(c1)OC[C@H](C)N(C)C[C@H](C)[C@@H](OC)CN(C)C2=O | . | 0 | . | . | .

Screening results: PubChem, Broad Institute
